Compounds with a hit are over-represented: about 12% of the library has one in this group of screens.
SARS PLpro yeast: SARS-CoV PLP inhibition in yeast. S. cerevisiae expressing SARS-CoV PLpro, growth rescue. Potency, µM (doses to about 32.9 µM), most hits filed as activators. 330,000 compounds, 0.19% hits. AID 485353; calls by dose curve; note: nearly all actives have a fitted effect of over 55% in size
Pf growth 48h: inhibits P. falciparum growth in the first generation, 48 h; P. falciparum luciferase growth in erythrocytes, 48 h; Potency, µM (top dose mostly 28.7 µM), most hits filed as inhibitors; 310,000 compounds, 5.9% hits; AID 504832
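Luciferase-expressing P. falciparum in infected erythrocytes (2% hematocrit, 0.1% parasitemia final) in RPMI 1640/0.5% Albumax were exposed to compound for 48 hours at 37 C, 5% CO2; growth read as luminescence.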
Sm TGR block: blocks Schistosoma mansoni thioredoxin glutathione reductase. 360,000 compounds, 3% hits. AID 485364. purified TGR, DTNB reduction, TNB absorbance 405 nm. Potency, µM (titrated, usually from 114 µM), most hits filed as inhibitors; note: nearly all actives have a fitted effect of over 60% in size
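TGR 20 nM + NADPH 100 uM (dispensed conc.), cpd preinc 15 min RT; start with NADPH (500 uM addition) then DTNB (15 mM addition). Kinetic TNB absorbance, 405 nm filter. Four-parameter Hill fit across titration.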
Pf growth 96h: P. falciparum growth inhibition at 96 hours | P. falciparum luciferase reporter growth, 96 h | Potency, µM (highest dose often 28.7 µM), hits mostly inhibitors | 320,000 compounds, 6.9% hits | AID 504834
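Delayed-death screen, second-generation endpoint: infected erythrocytes, 2% hematocrit, 0.05% parasitemia final; 96 hours at 37 C, 5% CO2; luciferase detection reagent; luminescence decrease equals reduced growth.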
Of the large screens only hits and unclear results are named; the others gave an inactive call. Unless noted, calls come from the whole dose curve; as a rule, active = well fitted curve in the direction sought with a large enough effect; inconclusive = small, poorly fitted or top-dose-only effect, or another doubt; inactive = no such curve, though single readings can be large; an effect the other way counts as inactive or inconclusive.

CCN1CCCc2cc(CN(CCN3CCOCC3)C(=S)Nc3ccc(OC)c(Cl)c3)ccc21	Pf growth 48h inconclusive, Pf growth 96h 18.5µM
CCOC(=O)c1cnc2cc(-c3ccc(Cl)cc3)nn2c1N	none
CCc1ccc(S(=O)(=O)N2c3ccc(C)cc3C3CN(C)CCC32)cc1 (stereo not drawn)	Pf growth 48h 10.4µM, Pf growth 96h inconclusive
CCOC(=O)c1ccc(NC(=O)COC)cc1	Pf growth 96h 15µM
COCCCN=C1NN=C(c2cc(C)n(-c3ccccc3)c2C)CS1	SARS PLpro yeast inconclusive, Pf growth 48h 10.4µM, Pf growth 96h 8.28µM
COc1ccc(C)cc1-n1nnnc1SC(C)C(=O)NC1CCCC1 (stereo not drawn)	none (no result: Pf growth 48h, Sm TGR block, Pf growth 96h)
O=C(CC(c1ccccc1)c1cc(Br)ccc1O)NCC1(c2ccccc2)CCCC1 (stereo not drawn)	none (no result: SARS PLpro yeast, Pf growth 48h, Pf growth 96h)
CC(=O)Oc1ccc(C(=O)Nc2cccc3c2CCCC3)cc1	none
COc1ccc(-n2nc(C(=O)NCC(=O)Nc3ccccn3)c3ccccc3c2=O)cc1	none
Cc1ccc(NC(=O)c2ccccc2)cc1-n1cnnn1	Pf growth 48h inconclusive, Sm TGR block 20µM, Pf growth 96h inconclusive
COc1cc2c3cc1Oc1cc(ccc1O)C[C@@H]1c4c(cc(OC)c(O)c4Oc4ccc(cc4)C[C@H]3N(C)CC2)CCN1C	Pf growth 48h 2.08µM, Pf growth 96h 1.65µM
O=C(O)/C=C/c1ccc(S(=O)(=O)Nc2ccccc2C(=O)Nc2ccc(F)cc2)cc1	Pf growth 48h inconclusive, Sm TGR block 45µM
O=C(Nc1ccccc1C(=O)NCc1ccccc1)c1ccco1	Pf growth 96h 13µM
Cc1ccc(NC(=O)NC(=O)CN2CCCC2c2ccc3c(c2)OCCO3)cc1C (stereo not drawn)	Pf growth 96h inconclusive
COC(=O)c1c(NC(=O)Cc2ccc(OC)c(S(=O)(=O)N3CCOCC3)c2)sc(C)c1C	Pf growth 48h 13.1µM, Pf growth 96h inconclusive
CCOC(=O)c1ccc(NC(=O)C(CC)(CC)C(=O)OCC)cc1	Pf growth 48h 8.3µM (no result: Pf growth 96h)
CCCN(C(=O)Cn1cnc2sc(C)c(S(=O)(=O)N3CCN(c4ncccn4)CC3)c2c1=O)c1cccc(C)c1	none (no result: SARS PLpro yeast, Pf growth 48h, Pf growth 96h)
Cc1ccc(N(C(C)C(=O)Nc2cc(Cl)ccc2Oc2ccccc2)S(C)(=O)=O)cc1 (stereo not drawn)	Pf growth 48h 4.65µM, Pf growth 96h 7.38µM
COc1ccc(-c2cc(=O)n(CCC#N)[nH]2)cc1	Pf growth 96h 7.38µM
COc1cccc(CNC(=O)CCNS(=O)(=O)c2ccc(Br)s2)c1	Pf growth 96h inconclusive
CN(C)S(=O)(=O)c1ccc(N2CCCC2)c(C(=O)Nc2nc3c(ccc4ccccc43)s2)c1	Pf growth 48h inconclusive, Pf growth 96h 13.1µM
CCOC(=O)N1CCN(C(=O)CCS(=O)(=O)c2ccc3c(c2)CC(C)N3C(=O)CC)CC1 (stereo not drawn)	Sm TGR block 22µM, Pf growth 96h 15µM
Cc1c(Cl)cccc1NC(=O)CSc1nc(=O)n(CCN2CCOCC2)c2c1CCC2	none (no result: SARS PLpro yeast, Pf growth 48h, Pf growth 96h)
CCOCCCNC(=O)c1c(NC(=O)c2cc(=O)c3cc(C)c(C)cc3o2)sc2c1CCC2	none (no result: SARS PLpro yeast, Pf growth 48h, Pf growth 96h)
Cc1ccc(NC(=S)N(CCCN2CCOCC2)Cc2ccco2)cc1	Pf growth 96h 11.7µM
CCOC(=O)c1c(C)[nH]c(C)c1C(=O)CN1C(=O)NC2(CCC(C)CC2)C1=O (stereo not drawn)	Pf growth 48h inconclusive (no result: Pf growth 96h)
COc1cccc(C(=O)Nc2cccc(OCc3cc(=O)n4c5c(sc4n3)CCCC5)c2)c1	none (no result: SARS PLpro yeast, Pf growth 48h, Pf growth 96h)
COc1ccc(Cl)cc1NC(=O)CN(C)C(=O)c1cc2c(F)cccc2s1	Pf growth 48h 7.4µM, Pf growth 96h inconclusive
COc1ccccc1NCC(O)COc1ccc(C(C)(C)C)cc1 (stereo not drawn)	none
Cc1ccc(S(=O)(=O)N2CCC(C(=O)OCC(=O)NC(C)c3ccc(F)cc3)CC2)cc1C (stereo not drawn)	none
CCCN1C[C@H](CSC)C[C@@H]2c3cccc4[nH]cc(c34)C[C@H]21	Pf growth 48h inconclusive, Pf growth 96h 10µM
COC(=O)c1c(NC(=O)CCl)sc(C(=O)N2CCOCC2)c1C	Pf growth 48h inconclusive, Sm TGR block 31.6µM
CCOC(=O)c1ccc(NC(=O)CN(c2ccc(C)cc2)S(=O)(=O)c2c(C)n[nH]c2C)cc1	Pf growth 48h 13µM
CN(C)CCCN(C(=O)CCOc1ccccc1)c1nc2ccc(F)cc2s1	Sm TGR block 0.63µM
Cc1c(Cl)cccc1NC(=S)NCCc1ccc(F)cc1	Pf growth 48h inconclusive, Pf growth 96h 13µM
NC(=O)C1CCN(c2oc(-c3ccc(F)cc3)nc2S(=O)(=O)c2ccccc2)CC1	Pf growth 48h 10.4µM, Sm TGR block inconclusive, Pf growth 96h inconclusive

High-throughput results (PubChem)
